PubChem BioAssay AID1159580 (chemical genetic matrix, 2015)
Among all 5,500 compounds or so, about 2,000 (36%) were called active. Roughly 18% stayed inconclusive and do not appear here. Cut-off read from the data, not from the text of the source: active = normalized growth mostly below about 0.91 (no sharp cut-off); inconclusive = no clear call, values can overlap the other calls; inactive = mostly above about 0.92. This is one part of the list.

Experiment: chemical genetic growth profiling, strain panel (AID 1159580);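 note: tested at 20 µM; growth read once vehicle control cultures reached saturation at 30 °C; 1 = growth at the plate median or of vehicle wells; lower values mean less growth of the strain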
Conditions: S. cerevisiae deletion strains, growth OD

Measured: normalized growth

COc1cc2c3cc1Oc1c(OC)c(OC)cc4c1[C@@H](Cc1cccc(c1)Oc1ccc(c(O)c1)C[C@@H]3N(C)CC2)N(C)CC4
inactive: locus YHR030C, strain SLT2, stronger effect = lower value 1.02 | locus YHR079C, strain IRE1, stronger effect = lower value 1.01 | locus YJL095W, strain BCK1, stronger effect = lower value 0.994 | locus YJR066W, strain TOR1, stronger effect = lower value 0.984 | locus YLR113W, strain HOG1, stronger effect = lower value 0.968 | locus YNL183C, strain NPR1, stronger effect = lower value 0.983 | locus YOR231W, strain MKK1, stronger effect = lower value 1.03 | locus YPL256C, strain CLN2, stronger effect = lower value 1.07
